Bioassay records from PubChem.
Hits are enriched below; roughly 8% of the tested compounds scored in any of these assays.
KB-3-1 tox = KB-3-1 parental cell cytotoxicity | KB-3-1 viability, CellTiter-Glo ATP luminescence, 72 h | Potency, µM (titrated, usually from 46.1 µM), most hits filed as cytotoxic | 400,000 compounds, 1.4% hits | AID 1347075; note: % is set by controls: 0 for no effect and ±100 for the full control effect; nearly all actives have a fitted effect of over 60% in size
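Parental KB-3-1 viability, qHTS format: 72 h compound exposure, 37 °C; CellTiter-Glo; media-only wells and DMSO plates as controls; concentration-effect fits on corrected data.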
HT1080NT lethal = kills 2HG-producing HT-1080-NT fibrosarcoma cells | AID 686970 | Potency, µM (series often up to 46.1 µM), inactives show at the top dose activity, negative = less viability, actives largely listed as cytotoxic | 360,000 compounds, 1.6% hits | HT-1080-NT fibrosarcoma viability, CellTiter-Glo ATP luminescence, 48 h;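 note: NT is the 2HG producing partner of a matched IDH1 knockdown line; 0% = DMSO-treated cells and -100% = media-only wells without cells; nearly all actives have a fitted effect of over 55% in size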
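Read-out is CellTiter-Glo luminescence after 10 minutes at room temperature, following 48 hours' compound treatment of HT-1080-NT cells (750 cells/well, RPMI, 5% FBS, 37 degrees C).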
MCF10A rereplic = inducers of DNA re-replication in MCF 10A breast cells; MCF 10A DNA re-replication, Hoechst nuclear intensity, 48 h; Potency, µM (highest dose often 46.1 µM), for the others: at the highest dose activity, positive = re-replication, usual class: activators; 350,000 compounds, 2.9% hits; AID 624296; note: % of control where 0% means no effect; nearly all actives have a fitted effect of over 50% in size
KB-V1 cytotox = kills drug-selected multidrug resistant KB-V1 cells | KB-V1 MDR cells viability, CellTiter-Glo, 72 h | Potency, µM (top dose mostly 46.1 µM), most hits filed as cytotoxic | 400,000 compounds, 3.4% hits | AID 1347076; note: % is set by controls: 0 for no effect and ±100 for the full control effect; nearly all actives have a fitted effect of over 60% in size
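Compound-treated KB-V1 multidrug-resistant cells, 72 h, 37 degrees C; viability by CellTiter-Glo. Fitted qHTS curves give the values.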
HT1080 IDH1KD tx = HT-1080 IDH1 knockdown cell toxicity (counter line) | HT-1080 IDH1 knockdown viability, ATP luminescence, 48 h | Potency, µM (doses to about 46.1 µM), inactives show at the highest dose activity, negative = toxicity, hits mostly cytotoxic | 360,000 compounds, 2% hits;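 note: 0% = DMSO wells and -100% = cell-free medium wells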
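CellTiter-Glo luminescence after 48 h compound exposure at 37 degrees C of IDH1-knockdown HT-1080 cells in 5% FBS RPMI. %Activity scaled between DMSO wells and cell-free media wells, with curves fitted and assigned curve classes.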
SW480 rerep = induces DNA re-replication in SW480 colon adenocarcinoma cells; Potency, µM (top dose mostly 46.1 µM), inactives show at the highest dose re-replication activation, hits mostly activators; 340,000 compounds, 1.8% hits; SW480 DNA re-replication, Hoechst DNA content imaging, 48 h; AID 624297; note: % of control where 0% means no effect; nearly all actives have a fitted effect of over 55% in size
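SW480 cells exposed to compounds for 48 hr at 37 C, 5% CO2, then Hoechst-stained 40 min. Nuclear DNA content imaged by fluorescence scanning (405 nm excitation, 500-530 nm emission); re-replication scored as increased high-intensity nuclei.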
The depositor's hits bear a star; i = inactive; ? = inconclusive; . = not tested or not shown. Calls come from the whole dose curve; as a rule, active = well fitted curve in the direction sought with a large enough effect; inconclusive = small, poorly fitted or top-dose-only effect, or another doubt; inactive = no such curve, though single readings can be large; an effect the other way counts as inactive or inconclusive. Potency is the fitted concentration of half-maximal effect.

SMILES | KB-3-1 tox | HT1080NT lethal | MCF10A rereplic | KB-V1 cytotox | HT1080 IDH1KD tx | SW480 rerep
O=C(N/N=C/c1ccco1)c1cc(-c2ccc3ccccc3c2)n[nH]1 | i | ? | 7.94µM* | i | ? | 23.1µM*
O=C(c1ccco1)N1CCN(C(=O)N2c3ccccc3Sc3ccccc32)CC1 | 0.517µM* | ? | 12.9% | 0.651µM* | ? | 1.0%
CCCN(CCC)C(=O)CSc1nc2ccccc2c(=O)n1C1CCCC1 | i | -2.5% | ? | 7.31µM* | ? | 21.8%
CC(=O)N1N=C(c2ccccc2)CC1c1cn(Cc2ccccc2)c2ccccc12 (stereo not drawn) | ? | ? | 20.6µM* | 14.6µM* | ? | ?
CCOC(=O)C(C)n1nc(C)c2sc3ccccc3c2c1=O (stereo not drawn) | i | 10.9% | 24.0% | 20.6µM* | 6.0% | 10.3%
O=C(N/N=C/c1ccccn1)c1ccc([N+](=O)[O-])cc1Cl | i | -29.8% | -1.6% | i | -19.0% | -3.7%
O=C(CC1C(=O)CCCC1=O)c1ccccc1 | i | ? | 14.6µM* | i | ? | ?
CCOC(=O)C1CCCN(c2nc3c(S(=O)(=O)c4ccc(C)c(C)c4)nnn3c3ccc(Cl)cc23)C1 (stereo not drawn) | i | . | . | i | . | .
CC(=O)NCC(=O)OCC(=O)c1ccc(C)c(C)c1 | i | 25.4% | -5.1% | i | 0.0% | 8.6%
O=C(C[n+]1ccccc1Br)c1ccc2c(c1)CCCC2 | ? | . | . | i | . | .
CC1CCCC(C)N1C(=O)CSCc1ccc(Cl)cc1 (stereo not drawn) | ? | 1.0% | 7.2% | 18.4µM* | 1.8% | 0.9%
O=C(N/N=C\c1ccc([N+](=O)[O-])o1)c1cncc(Br)c1 | ? | 20.6µM* | ? | ? | 16.4µM* | 26.3%
COc1ccc(CCn2c(N)c(C(=O)NCc3ccco3)c3nc4ccccc4nc32)cc1OC | i | ? | -0.7% | i | 17.8µM* | 19.3%
O=S(=O)(Nc1ccc(S(=O)(=O)Nc2ccccc2)cc1)c1ccccc1 | i | 12.6% | 22.0% | i | 3.7% | 1.8%
CCCOc1ccc(CCc2n[nH]c(=S)n2-c2ccccc2)cc1 | i | -3.2% | 1.3% | i | -19.1% | -8.2%
COc1cc(N2N=C(c3ccccc3)CC2c2ccccc2)c(C=O)cc1C=O (stereo not drawn) | ? | -3.4% | ? | ? | 0.1% | 18.5%
Cc1[nH]ccc2cc3nc4ccccc4c3cc12 | ? | 14.6µM* | . | 10.3µM* | ? | .
Cc1ccc(C)c(CN2CCCN(CC(=O)Nc3ccc(C)c(C)c3)S2(=O)=O)c1 | i | . | . | i | . | .
CC(C)c1cc(C(=O)N2CCCC(CCC(=O)NCc3ccccc3F)C2)n(C)n1 (stereo not drawn) | ? | -7.9% | -1.7% | 9.2µM* | -11.7% | -2.7%
CCn1c(N2CCN(S(=O)(=O)CC)CC2)nc2ccccc21 | i | 11.3% | -6.2% | ? | 11.8% | -8.1%
Cc1ccc(NC(=O)c2c(N3CCCC3=O)c3cc(C)ccc3n2C)c(C)c1 | i | . | . | i | . | .
O=C1C=C(c2ccccc2)C[C@H](c2cccs2)[C@H]1n1nnc([N+](=O)[O-])n1 | i | 14.6µM* | ? | 16.4µM* | 9.2µM* | 2.06µM*
Cc1ccc(S(=O)(=O)NCC(c2ccco2)N2CCc3ccccc3C2)cc1 (stereo not drawn) | i | -2.1% | 24.9% | i | -3.5% | 1.1%
CN(Cc1ccc(-n2cccn2)cc1)C(=O)c1cnn2c1NC(c1ccco1)CC2C(F)(F)F (stereo not drawn) | ? | -7.8% | ? | 4.61µM* | -7.1% | 3.8%
CC(=O)c1cccc(NC(=O)C2Cc3c(-c4ccco4)ccnc3O2)c1 (stereo not drawn) | ? | -14.9% | . | 4.61µM* | -28.1% | .
SMILES | KB-3-1 tox | HT1080NT lethal | MCF10A rereplic | KB-V1 cytotox | HT1080 IDH1KD tx | SW480 rerep
Cc1csc(NC(=O)C2CCN(S(=O)(=O)c3ccccc3F)CC2)n1 | i | -12.6% | -13.0% | 14.6µM* | -10.7% | 1.7%
CCCN(CCC)C(=O)c1cc(-c2ccc3c(c2)OCO3)nc2ccccc12 | i | -13.2% | ? | 18.4µM* | -28.9% | ?
CCCn1c2c(c(O)c(C(=O)Nc3ccccc3)c1=O)CCCC2 | i | 0.1% | 25.8% | 14.6µM* | -0.8% | -2.7%
Cc1ccc(NC(=O)c2nc(S(=O)(=O)Cc3ccccc3C)ncc2Cl)cc1C | ? | ? | ? | 18.4µM* | 16.4µM* | ?
COc1ccc(CCNC(=O)C(=O)NCC(c2ccco2)S(=O)(=O)c2ccc(C)cc2)cc1 (stereo not drawn) | i | . | . | i | . | .
O=C(NCCN1C(=O)S/C(=C\c2ccc(OC(F)F)cc2)C1=O)[C@@H]1CCCN1C(=O)c1cccs1 | i | 13.1% | -2.8% | ? | 5.1% | 17.2%
CCCCN1CN(S(=O)(=O)c2ccc(OC)cc2)c2nc3ccccc3nc21 | i | -4.6% | -11.0% | i | -1.0% | 29.5%
COc1ccccc1C(=O)NCC1CCN(c2ccc(S(=O)(=O)N3CCOCC3)cc2)CC1 | i | -9.1% | 6.51µM* | 14.6µM* | -24.1% | 1.8%
CC(=O)Nc1ccc(-c2csc(NNC(=O)c3ccc(C)cc3)n2)cc1 | i | 5.4% | -0.8% | i | 12.8% | 14.0%
COc1ccccc1/C=C/c1nc(C#N)c(N(C)C)o1 | i | 4.9% | 23.1µM* | i | 4.8% | ?
Clc1ccccc1OCc1nnc(-c2ccccc2Br)o1 | i | 4.9% | -3.1% | i | -0.4% | -0.6%
c1ccc(CSc2nnc(-c3ccco3)n2Cc2ccco2)cc1 | ? | 1.4% | -0.8% | 20.6µM* | -1.7% | -0.9%
O=Nc1ccc(NO)c2ccccc12 | ? | ? | . | ? | 16.4µM* | .
O=C(NC1CCN(C(=O)N2c3ccccc3Sc3ccccc32)CC1)c1ccco1 | ? | ? | ? | i | 20.6µM* | ?
Cc1ccc2occ(-c3cc(-c4ccc(F)cc4)nc4c3COc3ccc(F)cc3-4)c(=O)c2c1 | i | . | . | i | . | .
Cc1cc(S(=O)(=O)Nc2ccc(-c3ccc(N4CCCCC4)nn3)cc2)c(C)cc1Cl | i | . | . | ? | . | .
Cc1cccn2c(=O)c3cc(C(=O)NCCc4ccccc4)c(=N)n(Cc4ccco4)c3nc12 | i | 6.51µM* | 13µM* | ? | 5.17µM* | 6.51µM*
CCC(=O)Nc1c(S(=O)(=O)c2ccc(C)cc2)c2nc3ccccc3nc2n1C(C)c1ccccc1 (stereo not drawn) | i | -13.5% | ? | ? | -15.7% | ?
COc1ccc(-c2c(-c3ccc(O)cc3O)n[nH]c2C(F)(F)F)cc1 | i | ? | ? | i | ? | 11.6µM*
